Test results: PubChem BioAssay (NCATS)
Results filed as inconclusive are left out. Calls of active or inactive are those of the source. Unless noted, calls come from the whole dose curve; as a rule, active = well fitted curve in the direction sought with a large enough effect; inconclusive = small, poorly fitted or top-dose-only effect, or another doubt; inactive = no such curve, though single readings can be large; an effect the other way counts as inactive or inconclusive.

What was measured:
[1] = target: Lysosomal acid glucosylceramidase (Homo sapiens) (UniProt P04062); experiment: Glucocerebrosidase-p2 (AID 348; in the data active = potency below about 10 µM; note: potency is the fitted concentration of half-maximal effect); settings: purified GBA, blue fluorogenic substrate, 40 min
Chain of Lysosomal acid glucosylceramidase (Homo sapiens) (P04062 whole entry, looked up): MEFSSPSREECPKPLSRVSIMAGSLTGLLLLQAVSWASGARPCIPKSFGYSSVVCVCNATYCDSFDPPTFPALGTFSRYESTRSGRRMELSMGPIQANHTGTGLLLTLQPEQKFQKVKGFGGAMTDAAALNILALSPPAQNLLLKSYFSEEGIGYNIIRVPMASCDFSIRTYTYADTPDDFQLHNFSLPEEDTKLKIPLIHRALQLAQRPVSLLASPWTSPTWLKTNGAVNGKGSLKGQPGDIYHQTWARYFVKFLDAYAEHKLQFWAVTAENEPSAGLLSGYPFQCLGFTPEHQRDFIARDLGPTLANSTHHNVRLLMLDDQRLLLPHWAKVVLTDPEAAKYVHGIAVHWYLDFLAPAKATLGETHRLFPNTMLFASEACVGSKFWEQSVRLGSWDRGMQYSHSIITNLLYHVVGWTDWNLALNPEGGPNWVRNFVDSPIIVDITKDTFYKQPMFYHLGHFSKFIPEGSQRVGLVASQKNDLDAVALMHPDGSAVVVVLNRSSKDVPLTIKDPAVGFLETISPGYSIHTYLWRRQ
In short: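 Normal human glucocerebrosidase (0.2 nM) with blue fluorogenic substrate (80 uM final) in citrate/phosphate pH 5.9 with 10mM sodium taurocholate, 0.01% tween-20; 40 min RT, NaOH/glycine stop; fluorescence Ex 365/Em 440; AC50 from a titration from 0.6 nM upwards.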

[2] = AP1 Signaling Pathway (AID 357; active = well fitted curve in either direction with a large enough effect, not every such curve was filed as active;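 note: ME-180 reporter cells stimulated with EGF at its EC50 level; % is set by controls: 0 for no effect and ±100 for the full control effect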); settings: ME-180 AP-1-bla reporter, EGF-induced, beta-lactamase ratio, 5 h; at 7.69 µM (top of the series) unless noted
In short: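 AP-1-bla ME-180 cells, Opti-MEM + 0.5% dialyzed FBS, plated overnight 37 °C. Cpd titration + EC50 EGF, 5 h 37 °C. CCF4 2.5 h RT; ex 405, em 460/530 ratio → %activity, AC50.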

[3] = target: Cytochrome P450 1A2 (Homo sapiens) (UniProt P05177); experiment: p450-cyp1a2 (AID 410; calls by dose curve; note: potency is the fitted concentration of half-maximal effect); settings: recombinant CYP1A2, luciferin-ME demethylation, luminescence; series mostly up to 57 µM
Chain of Cytochrome P450 1A2 (Homo sapiens) (P05177 whole entry, looked up): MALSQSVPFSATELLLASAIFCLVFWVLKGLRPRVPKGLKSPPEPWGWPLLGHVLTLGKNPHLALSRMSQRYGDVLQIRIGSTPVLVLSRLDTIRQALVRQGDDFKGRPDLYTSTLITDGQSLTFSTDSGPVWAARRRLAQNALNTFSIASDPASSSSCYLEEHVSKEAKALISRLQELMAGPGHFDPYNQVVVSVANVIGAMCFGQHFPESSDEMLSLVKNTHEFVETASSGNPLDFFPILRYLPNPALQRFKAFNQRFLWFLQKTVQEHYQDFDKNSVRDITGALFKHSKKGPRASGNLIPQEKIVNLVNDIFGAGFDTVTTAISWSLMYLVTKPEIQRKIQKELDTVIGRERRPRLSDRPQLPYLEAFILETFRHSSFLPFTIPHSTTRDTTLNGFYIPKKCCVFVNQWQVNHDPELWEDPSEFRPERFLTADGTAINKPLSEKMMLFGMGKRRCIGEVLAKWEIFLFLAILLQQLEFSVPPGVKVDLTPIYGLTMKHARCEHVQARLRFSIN
In short: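 Luminescent demethylation readout: Luciferin-ME (100uM, equal to Km) turned over by 20nM CYP1A2 for 60 min at room temperature after NADPH regeneration addition, following 10 min compound preincubation. Normalization used 57 uM furafylline as full inhibition.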

[4] = NFAT Signaling Pathway (AID 444; active = well fitted curve in either direction with a large enough effect, not every such curve was filed as active;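 note: carbachol stimulus at about its EC50 of 1 µM final; % is set by controls: 0 for no effect and ±100 for the full control effect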); settings: Jurkat NFAT-bla M1, carbachol, beta-lactamase ratio, 5 h; at 7.69 µM (top of the series) unless noted
In short: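 Jurkat cells with NFAT-driven β-lactamase reporter and co-expressed M1 receptor, stimulated with carbachol (final 1 uM, ~EC50), compound titration, 5 h at 37 °C. CCF4 loaded 1 h at RT; 460/530 nm ratio gave %activity and AC50.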

[5] = Stat Signaling Pathway (AID 446; active = well fitted curve in either direction with a large enough effect, not every such curve was filed as active;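 note: ME-180 cervical cancer cells given 40 pM IL-6 alongside compound; SIE-controlled beta-lactamase reporter measured as 460/530 nm FRET emission ratio; % is set by controls: 0 for no effect and ±100 for the full control effect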); settings: ME-180 (cervical carcinoma) SIE beta-lactamase reporter, IL-6 stimulated, 5 h; at 7.69 µM (top of the series) unless noted
In short: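 FRET read-out (405 nm excitation, 460/530 nm emission) of a beta-lactamase reporter under a STAT-inducible element in ME-180 cervical carcinoma cells. Cells with compound receive 40 pM IL-6 for 5 h. Values are normalised to AC90 stimulation and AC90 JAK-inhibitor controls.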

[6] = target: Mitogen-activated protein kinase 10 (Mus musculus) (UniProt Q61831); experiment: JNK3 AlphaScreen Assay (AID 530; active = well fitted curve in either direction with a large enough effect, not every such curve was filed as active;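 note: kinase came from lysate of stimulated human HepG2 cells; signal reports phosphorylation of biotinylated GST-cJun 1-79 at Ser73 with 10 µM ATP; % is set by controls: 0 for no effect and ±100 for the full control effect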); settings: JNK3 lysate, c-Jun phosphorylation; series mostly up to 57.1 µM
In short: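 Activity was read by AlphaScreen after JNK3-containing HepG2 lysate (cytokine pre-activated) phosphorylated biotinylated GST-cJun with 10 uM ATP at room temperature. Phospho-Ser73 cJun antibody with Protein-A acceptor beads provided detection.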

[7] = target: 3',5'-cyclic-AMP phosphodiesterase 4B (Homo sapiens) (UniProt Q07343); experiment: qHTS Assay for Inhibitors of PDE-IV (AID 607; active = well fitted activation curve with a large enough effect in the main read-out, with a control signal flat, not every such curve was filed as active; note: % of control where 0% means no effect); settings: HEK293 ACTOne CNG channel cells, membrane potential fluorescence; series mostly up to 22.9 µM
Chain of 3',5'-cyclic-AMP phosphodiesterase 4B (Homo sapiens) (Q07343 whole entry, looked up): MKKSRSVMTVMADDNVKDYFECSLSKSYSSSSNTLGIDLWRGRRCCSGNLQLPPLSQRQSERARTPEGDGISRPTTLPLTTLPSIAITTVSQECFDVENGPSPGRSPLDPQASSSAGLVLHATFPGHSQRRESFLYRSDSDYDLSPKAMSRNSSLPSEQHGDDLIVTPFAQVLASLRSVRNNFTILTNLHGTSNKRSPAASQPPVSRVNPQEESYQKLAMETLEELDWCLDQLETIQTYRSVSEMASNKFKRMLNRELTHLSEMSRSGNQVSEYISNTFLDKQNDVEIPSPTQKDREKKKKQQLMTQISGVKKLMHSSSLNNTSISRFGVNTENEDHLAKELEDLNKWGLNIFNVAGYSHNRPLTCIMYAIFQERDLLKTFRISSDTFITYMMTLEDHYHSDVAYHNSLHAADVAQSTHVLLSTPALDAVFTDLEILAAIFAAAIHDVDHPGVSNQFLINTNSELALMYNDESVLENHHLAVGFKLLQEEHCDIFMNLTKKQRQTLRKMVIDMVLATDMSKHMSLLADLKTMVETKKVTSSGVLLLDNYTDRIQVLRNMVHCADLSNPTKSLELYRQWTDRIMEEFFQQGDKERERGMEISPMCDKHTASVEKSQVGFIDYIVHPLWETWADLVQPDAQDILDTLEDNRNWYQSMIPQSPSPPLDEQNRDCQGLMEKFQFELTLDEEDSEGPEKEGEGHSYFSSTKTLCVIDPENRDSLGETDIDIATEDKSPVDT
In short: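 Cell-based read-out of cAMP via a modified cyclic nucleotide-gated channel and membrane potential dye (535/590 nm) in HEK293 cells expressing PDE4 endogenously. Compounds tested up to 22.9 uM final; 100 uM RO 20-1724 reference.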

[8] = qHTS Assay for Lipid Storage Modulators (AID 1519; calls by dose curve); settings: Drosophila S3 cells, BODIPY lipid droplet/cell ratio, laser cytometry, cells loaded with oleic acid; for activity change, negative = inhibition: at 57.5 µM (top of the series)
In short: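 Cells seeded at 5,000 per well were treated with compounds over a concentration series and loaded with oleic acid (400 uM, as added). Lipid droplet fluorescence (488 nm excitation, 500-530 nm channel) was read by laser-scanning cytometry and normalized to 20 uM Triacsin C.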

[9] = target: Dual specificity protein kinase CLK4 (Homo sapiens) (UniProt Q9HAZ1); experiment: qHTS Assay for Inhibitors of CDC-like Kinase 4 (ADP-FP Assay) (AID 1795); settings: Transcreener ADP fluorescence polarization; series mostly up to 50 µM;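 note: recombinant human CLK4 phosphorylating RS repeat peptide at 1 µM ATP; % is set by controls: 0 for no effect and ±100 for the full control effect; nearly all actives have a fitted effect of over 60% in size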
Chain of Dual specificity protein kinase CLK4 (Homo sapiens) (Q9HAZ1 whole entry, looked up): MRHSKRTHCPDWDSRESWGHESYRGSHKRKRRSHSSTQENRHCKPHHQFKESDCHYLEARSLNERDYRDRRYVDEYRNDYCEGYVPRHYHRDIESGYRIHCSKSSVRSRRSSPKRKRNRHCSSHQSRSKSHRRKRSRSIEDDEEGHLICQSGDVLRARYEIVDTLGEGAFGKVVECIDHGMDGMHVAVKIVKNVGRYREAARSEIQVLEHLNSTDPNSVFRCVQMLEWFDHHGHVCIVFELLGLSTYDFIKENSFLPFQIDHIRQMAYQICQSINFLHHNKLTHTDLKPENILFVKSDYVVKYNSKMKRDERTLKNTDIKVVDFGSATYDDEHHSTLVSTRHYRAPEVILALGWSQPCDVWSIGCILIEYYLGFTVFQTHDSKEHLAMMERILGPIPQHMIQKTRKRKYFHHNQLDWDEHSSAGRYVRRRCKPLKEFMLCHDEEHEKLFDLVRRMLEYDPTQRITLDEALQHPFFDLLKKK
In short: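 Recombinant Clk4 (6.25 nM) phosphorylated 100 uM RS repeat peptide with 1 uM ATP in 25 mM Tris pH 7.5, 10 mM MgCl2, 0.5 mM EGTA, 2.5 mM DTT, 0.01% Triton X-100 for 1 h. ADP was detected by Transcreener ADP2 competitive fluorescence polarization after 30 min at room temperature.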

[10] = target: Ubiquitin carboxyl-terminal hydrolase 1 (Homo sapiens) (UniProt O94782); experiment: Inhibitors of USP1/UAF1: Pilot qHTS (AID 504865); settings: purified USP1/UAF1, Ub-rhodamine cleavage fluorescence; series mostly up to 54.9 µM;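 note: rhodamine fluorescence freed from ubiquitin-rhodamine substrate followed over time; top concentration of the series differs between compounds; % is set by controls: 0 for no effect and ±100 for the full control effect; nearly all actives have a fitted effect of over 35% in size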
Chain of Ubiquitin carboxyl-terminal hydrolase 1 (Homo sapiens) (O94782 whole entry, looked up): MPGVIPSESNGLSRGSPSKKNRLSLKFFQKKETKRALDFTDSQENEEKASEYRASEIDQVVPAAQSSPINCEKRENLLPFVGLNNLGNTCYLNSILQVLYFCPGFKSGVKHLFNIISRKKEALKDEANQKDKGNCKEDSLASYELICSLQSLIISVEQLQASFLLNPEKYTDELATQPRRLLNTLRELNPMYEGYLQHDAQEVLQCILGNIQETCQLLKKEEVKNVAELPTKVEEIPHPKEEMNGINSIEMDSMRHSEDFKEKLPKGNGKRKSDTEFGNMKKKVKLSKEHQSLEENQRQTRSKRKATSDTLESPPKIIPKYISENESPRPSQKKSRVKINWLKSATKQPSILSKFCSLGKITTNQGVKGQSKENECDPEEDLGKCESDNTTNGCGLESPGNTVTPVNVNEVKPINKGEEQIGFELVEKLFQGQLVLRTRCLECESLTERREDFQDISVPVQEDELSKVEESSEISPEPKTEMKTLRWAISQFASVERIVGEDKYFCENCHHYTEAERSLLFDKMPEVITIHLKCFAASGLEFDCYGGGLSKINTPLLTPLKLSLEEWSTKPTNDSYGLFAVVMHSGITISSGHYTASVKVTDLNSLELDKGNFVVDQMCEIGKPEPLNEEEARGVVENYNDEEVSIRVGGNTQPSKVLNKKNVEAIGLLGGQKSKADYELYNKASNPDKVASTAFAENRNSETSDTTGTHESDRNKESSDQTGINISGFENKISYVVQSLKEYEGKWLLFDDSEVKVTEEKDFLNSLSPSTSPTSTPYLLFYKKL
In short: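 USP1/UAF1 complex at 1 nM preincubated 15 min at room temperature with compound, then Ub-Rho substrate added at 150 nM final. Fluorescence (480/540 nm) read kinetically in 50 mM HEPES pH 7.8, 0.5 mM EDTA, 1 mM TCEP, 0.1 mg/ml BSA, 0.01% Tween-20.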

[11] = Primary qHTS for small molecule stabilizers of the endoplasmic reticulum resident proteome: Secreted ER Calcium Modulated Protein (SERCaMP) assay (AID 1508630); settings: SH-SY5Y GLuc-SERCaMP (Gaussia luciferase released on ER calcium loss) secretion, thapsigargin, luminescence; series mostly up to 38.4 µM; note: % is set by controls: 0 for no effect and ±100 for the full control effect
In short: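 The SH-SY5Y reporter protocol was run at 3 concentrations up to 38.3 uM (primary) or 11 concentrations (follow-up): 16 h compound, 100 nM thapsigargin for 4 h, then extracellular luciferase luminescence.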

[12] = target: Glucocorticoid receptor (Homo sapiens) (UniProt P04150); experiment: GR-GFP Redistribution (AID 450;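 active = compounds whose dose series gives a full or clear partial fitted curve of increased nuclear translocation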; note: potency is the fitted concentration of half-maximal effect); settings: U2OS GR-GFP nuclear translocation, laser cytometry, 2 h
Chain of Glucocorticoid receptor (Homo sapiens) (P04150 whole entry, looked up, the tested form may be a part): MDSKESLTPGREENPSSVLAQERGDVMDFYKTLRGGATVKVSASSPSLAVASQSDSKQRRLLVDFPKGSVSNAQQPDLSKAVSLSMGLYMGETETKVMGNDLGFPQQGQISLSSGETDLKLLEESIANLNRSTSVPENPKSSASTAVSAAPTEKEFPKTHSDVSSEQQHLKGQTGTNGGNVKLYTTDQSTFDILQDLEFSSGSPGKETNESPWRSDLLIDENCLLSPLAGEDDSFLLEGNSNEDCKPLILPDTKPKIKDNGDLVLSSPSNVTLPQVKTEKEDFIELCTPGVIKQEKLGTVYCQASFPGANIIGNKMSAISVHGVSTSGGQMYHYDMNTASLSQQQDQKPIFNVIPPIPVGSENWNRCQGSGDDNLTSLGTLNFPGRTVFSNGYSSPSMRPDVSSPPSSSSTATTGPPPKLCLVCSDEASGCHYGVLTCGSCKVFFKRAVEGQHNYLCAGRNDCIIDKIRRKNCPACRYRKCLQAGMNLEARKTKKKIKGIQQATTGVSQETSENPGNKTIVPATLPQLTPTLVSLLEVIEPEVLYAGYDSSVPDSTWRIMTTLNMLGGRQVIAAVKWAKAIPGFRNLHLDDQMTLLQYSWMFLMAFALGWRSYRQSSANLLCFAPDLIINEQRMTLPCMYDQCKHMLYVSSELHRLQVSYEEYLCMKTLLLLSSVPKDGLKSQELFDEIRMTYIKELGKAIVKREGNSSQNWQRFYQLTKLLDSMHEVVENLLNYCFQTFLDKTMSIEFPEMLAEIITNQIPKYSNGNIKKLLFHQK

[13] = target: Glucocorticoid receptor (Homo sapiens) (UniProt P04150); experiment: GR-EFC Redistribution (AID 451; calls by dose curve; note: potency is the fitted concentration of half-maximal effect); settings: CHO-K1 GR-EFC translocation, beta-gal luminescence, 2 h
In short: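 CHO-K1 cells expressing nuclear EA and GR-ED fragments of b-gal; compounds titrated up to 46 uM final, 2 h at 37 C. GR nuclear translocation read as complemented b-gal luminescence after 1 h RT detection.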

[14] = target: Cytochrome P450 3A4 (Homo sapiens) (UniProt P08684); experiment: qHTS Assay for Activators of Cytochrome P450 3A4 (AID 885); settings: recombinant CYP3A4, Luciferin-PPXE luminescence, 60 min; series mostly up to 57.1 µM; note: nearly all actives have a fitted effect of over 65% in size
Chain of Cytochrome P450 3A4 (Homo sapiens) (P08684 whole entry, looked up): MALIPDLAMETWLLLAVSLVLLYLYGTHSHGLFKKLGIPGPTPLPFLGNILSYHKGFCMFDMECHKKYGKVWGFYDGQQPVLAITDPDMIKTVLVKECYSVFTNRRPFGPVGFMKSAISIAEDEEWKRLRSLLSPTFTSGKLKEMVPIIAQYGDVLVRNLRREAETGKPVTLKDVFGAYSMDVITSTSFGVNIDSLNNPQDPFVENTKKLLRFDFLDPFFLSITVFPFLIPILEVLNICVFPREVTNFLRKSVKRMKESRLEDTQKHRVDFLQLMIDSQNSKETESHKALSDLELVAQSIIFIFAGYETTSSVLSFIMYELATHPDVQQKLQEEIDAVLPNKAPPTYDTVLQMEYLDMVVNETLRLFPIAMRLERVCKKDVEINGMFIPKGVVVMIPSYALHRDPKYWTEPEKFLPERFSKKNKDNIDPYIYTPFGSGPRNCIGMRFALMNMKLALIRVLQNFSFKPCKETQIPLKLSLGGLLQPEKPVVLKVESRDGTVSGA
In short: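 Luminescent readout of luciferin formed from 25 uM Luciferin-PPXE (KM level) by 20 nM CYP3A4 in 200 mM KPO4, with 60 min NADPH-driven reaction at room temperature after 10 min compound exposure. Ketoconazole (57 uM) defined 100% inhibition.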

[15] = target: Cytochrome P450 3A4 (Homo sapiens) (UniProt P08684); experiment: qHTS Assay for Inhibitors and Substrates of Cytochrome P450 3A4 (AID 884); settings: recombinant CYP3A4, Luciferin-PPXE luminescence; series mostly up to 57.1 µM; note: potency is the fitted concentration of half-maximal effect; nearly all actives have a fitted effect of over 50% in size
In short: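 Luminescent readout of luciferin produced by CYP3A4 (20 nM) dealkylation of Luciferin-PPXE, 25 uM (its KM). NADPH-driven reaction ran 60 min at RT after 10 min compound preincubation; data scaled to 57 uM ketoconazole as 100% inhibition.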

[16] = target: Cytochrome P450 2C19 (Homo sapiens) (UniProt P33261); experiment: qHTS Assay for Inhibitors and Substrates of Cytochrome P450 2C19 (AID 899); settings: recombinant CYP2C19, luciferin-H EGE luminescence; series mostly up to 57.1 µM; note: potency is the fitted concentration of half-maximal effect; nearly all actives have a fitted effect of over 60% in size
Chain of Cytochrome P450 2C19 (Homo sapiens) (P33261 whole entry, looked up): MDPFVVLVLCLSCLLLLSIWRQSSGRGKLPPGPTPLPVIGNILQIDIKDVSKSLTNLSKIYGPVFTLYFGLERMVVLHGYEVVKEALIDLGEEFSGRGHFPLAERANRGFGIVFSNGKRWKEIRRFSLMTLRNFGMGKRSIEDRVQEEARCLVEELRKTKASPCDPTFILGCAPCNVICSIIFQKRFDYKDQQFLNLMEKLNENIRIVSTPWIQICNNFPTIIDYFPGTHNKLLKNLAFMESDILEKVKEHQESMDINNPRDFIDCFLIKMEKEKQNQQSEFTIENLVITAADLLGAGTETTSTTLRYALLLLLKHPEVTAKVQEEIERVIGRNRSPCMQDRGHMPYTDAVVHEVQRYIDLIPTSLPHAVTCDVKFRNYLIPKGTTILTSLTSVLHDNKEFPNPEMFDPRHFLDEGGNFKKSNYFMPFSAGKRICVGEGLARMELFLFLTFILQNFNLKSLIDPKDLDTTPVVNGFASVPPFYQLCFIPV
In short: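 5 nM human CYP2C19 with 10uM Luciferin-H EGE (at KM) in 50mM KPO4, compound preincubated 10 min at 37C, then NADPH regeneration for 60 min at 37C. Luciferin read by luminescence after detection reagent; normalized to 57uM ketoconazole as full inhibition.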

[17] = Confirmation and Secondary Assay for Modulators of Hemoglobin Beta Chain Splicing at IVS2 654 locus (AID 910); settings: HeLa EGFP-654 splicing reporter, GFP fluorescence, 48 h; series mostly up to 38.3 µM;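 note: HeLa cells stably carrying EGFP split by mutant beta-globin IVS2-654 intron; % of control where 0% means no effect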
In short: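 HeLa cells stably expressing EGFP interrupted by β-globin IVS2-654 intron, seeded overnight in Opti-MEM/2% FCS, then treated 2 days at 37 °C. Restored splicing read as total peak GFP intensity per well by laser scanning cytometry (488 nm excitation, 500–520 nm emission); 500 nM antisense PNA as control.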

[18] = Confirmation and Secondary Assay for Modulators of Hemoglobin Beta Chain Splicing at IVS2 705 locus (AID 930); settings: HeLa EGFP-705 splicing reporter, GFP fluorescence, 48 h; series mostly up to 38.3 µM;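 note: HeLa cells stably expressing the EGFP-705 splicing reporter; GFP fluorescence per well restored by corrected splicing of the IVS2-705 intron in EGFP; % of control where 0% means no effect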
In short: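 Secondary splice-site specificity test uses HeLa expressing CMV-driven EGFP interrupted by IVS2-705; cells were treated 2 days at 37C with 500 nM antisense PNA as positive control.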

[19] = measured here: cell count channel max response
[20] = measured here: lipid channel max response

Structure (SMILES) | Potency [1] | activity change, negative = inhibition [2] | Potency [3] | activity change, negative = inhibition [4] | activity, negative = inhibition [5] | outcome [6] | Potency [7] | activity change, negative = inhibition [8] | max response [8, 19] [%] | max response [8, 20] [%] | Potency [9] | Potency [10] | Potency [11] | Potency [12] | Potency [13] | Potency [14] | Potency [15] | Potency [16] | outcome [17] | outcome [18]
O=c1cnc2cnc(N3CCOCC3)nc2n1C1CC1 | > 11.4 µM (inactive) | 18.1% (inactive) | 6.31 µM (active) | -1.07% (inactive) | -6.14% (inactive) | inactive | inactive | 1.43% (inactive) | 8.4 | 8.8 | inactive | inactive | inactive |  |  |  |  |  |  | 
CCNc1ncc2nc(C)c(=O)n(Cc3cccs3)c2n1 | > 11.4 µM (inactive) | 19% (inactive) | 2 µM (active) | -12.9% (inactive) | -7.43% (inactive) | inactive |  | 6.19% (inactive) | -9.24 | -5.88 | inactive | inactive | inactive | > 9.22 µM (inactive) | > 46 µM (inactive) | inactive |  |  |  | 
COc1ccccc1-c1ccc2ncnc(NC3CCNCC3)c2c1 | > 11.4 µM (inactive) | 2.47% (inactive) |  | 5.17% (inactive) | 3.74% (inactive) | inactive | inactive | 4.79% (inactive) | 10.6 | 12.3 | inactive | inactive | inactive | > 46 µM (inactive) | > 46 µM (inactive) |  |  |  |  | 
COc1cccc(Cn2c(=O)cnc3cnc(Oc4ccccc4)nc32)c1 | > 11.4 µM (inactive) | -13.9% (inactive) |  | -0.253% (inactive) | -14.7% (inactive) | inactive |  | -0.165% (inactive) | 3.98 | 3.52 | inactive | inactive | inactive | > 9.22 µM (inactive) | > 46 µM (inactive) |  |  |  |  | 
COc1cccc(-c2cncnc2-n2ccnc2)c1 | > 11.4 µM (inactive) | 3.37% (inactive) | 0.1 µM (active) | -0.356% (inactive) | -1.78% (inactive) | inactive | inactive | 7.42% (inactive) | -2.24 | 4.82 |  | inactive | inactive | > 46 µM (inactive) | > 46 µM (inactive) | inactive | 0.316 µM (active) | 0.631 µM (active) | inactive | inactive
CN(Cc1ccco1)c1ncnc2ccc(-c3ccccc3C(F)(F)F)cc12 | > 11.4 µM (inactive) | 4.42% (inactive) | 5.01 µM (active) | -18.5% (inactive) | -19.3% (inactive) | inactive |  | -0.853% (inactive) | 20.9 | 18.1 | inactive | inactive | inactive | > 46 µM (inactive) | > 46 µM (inactive) | inactive |  | 3.16 µM (active) |  | 
